The source of these data is PubChem BioAssay AID2599 (Sanford-Burnham Center for Chemical Genomics, 2010).

Screen size: about 330,000 compounds; about 5,800 (1.8%) were called active.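 The calls were made as follows: active = inhibition above about 50% at the single tested dose (limit read from the data); inactive = the rest.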 The sample as a whole holds a higher share of actives than the screen did.

The target of the assay is Sentrin-specific protease 6 (Homo sapiens) (UniProt Q9GZR1). In words: inhibition of human SENP6 catalytic domain – biochemical, luminescence, uHTS, primary screen (AID 2599).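 Also: plate controls were DMSO wells with enzyme for no effect and DMSO wells lacking enzyme for full effect.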 The settings on record: Recombinant SENP6 catalytic domain, aminoluciferin luminescence; at 10 µM; active compounds read high.
Chain of Sentrin-specific protease 6 (Homo sapiens) (Q9GZR1 628-1112 limits assumed): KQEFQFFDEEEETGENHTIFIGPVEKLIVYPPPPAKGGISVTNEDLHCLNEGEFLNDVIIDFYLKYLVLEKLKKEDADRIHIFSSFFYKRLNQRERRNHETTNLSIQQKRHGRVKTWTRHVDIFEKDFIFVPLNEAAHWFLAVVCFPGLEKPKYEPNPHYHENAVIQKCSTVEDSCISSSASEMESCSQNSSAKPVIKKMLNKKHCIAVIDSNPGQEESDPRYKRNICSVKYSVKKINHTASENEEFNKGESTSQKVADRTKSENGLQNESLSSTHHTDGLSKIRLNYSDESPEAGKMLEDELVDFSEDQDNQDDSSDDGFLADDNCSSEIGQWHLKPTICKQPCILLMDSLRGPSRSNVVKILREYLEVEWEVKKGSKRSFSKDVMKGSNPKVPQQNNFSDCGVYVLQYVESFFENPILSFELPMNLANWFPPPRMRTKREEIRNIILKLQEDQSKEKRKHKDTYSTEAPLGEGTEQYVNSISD
As to `O=C(CN1CCN(c2ccccc2F)CC1)c1ccc2c(c1)OCO2`, the inhibition – broadly, the drop in the measured response relative to a control, in per cent – was -2.86% (inactive).
To `COc1ccc(N2C(=O)C(O)C2c2ccc(C)cc2)cc1` (configuration not stated) belongs -8.14% (inactive); to `C/C(N)=C(\C#N)C(=O)NCCc1ccccn1`, -4.65% (inactive); to `CC(C)Cn1c(N)c(C(=O)NCc2cccs2)c2nc3ccccc3nc21`, 80.7% (active).
The same measure for `Cc1nn(CC(=O)NC2CCCCC2)c(=O)c2cccn12`: 9.49% (inactive); for `N=c1oc2ccccc2cc1C(=O)NCc1ccccc1`: -3.97% (inactive); for `CC(C)OCCCNC(=O)c1ccc(C2SCC(=O)N2Cc2ccco2)cc1` (configuration not stated): -6.37% (inactive).
The same measure for `CCCN(CCc1ccccc1)C1CCc2c(O)cccc2C1` (configuration not stated): -8.37% (inactive); for `N=c1c2c3c(sc2nc2n1CCCCC2)CCCC3`: 64.2% (active); for `CN(Cc1c(F)cccc1Cl)C(=O)CNC(=O)c1ccc2c(c1)OCO2`: -13.3% (inactive).
In the case of `O=C(/C=C/NCc1ccc(F)cc1)c1ccccc1`, the inhibition is -0.568% (inactive).
To `Cc1cccc(NS(=O)(=O)c2cccc(C(=O)NNC(=O)c3ccccc3O)c2)c1` belongs 64.3% (active); to `OCCC#Cc1ccc(CN2CCN(Cc3ccsc3)C(CCO)C2)cc1` (configuration not stated), -21.1% (inactive); to `C#CCOCCOCCOCCNc1nc(N2CCN(C(=O)C([C@@H](C)CC)n3cc(C(N)COC(=O)C(F)(F)F)nn3)CC2)nc(N2CCN(C(=O)[C@H](CCCCN)n3cc(C(N)CC(C)C)nn3)CC2)n1` (some centres not stated), -9.82% (inactive).
As to `Cn1c(NC(=O)c2ccccc2)nc2ccccc21`, the inhibition is 75.7% (active).
To `Cc1nc2nc(CSc3nc4ccccc4s3)cc(=O)n2[nH]1` belongs -34.9% (inactive); to `Cc1cc(C(=O)N2CCC(C(=O)O)CC2)c(C(F)(F)F)o1`, -4.3% (inactive).
To `O=C(NCc1cccnc1)c1cccc(-c2cc3ccccc3oc2=O)c1` belongs -7.83% (inactive); to `Cc1cccc(NC(=O)c2cccnc2Cl)n1`, 24.9% (inactive).
The same measure for `C/C=C/C=C/C(=O)O`: -2.25% (inactive); for `Cc1cccc(NS(=O)(=O)c2ccc(C(=O)NCC(C)(C)N3CCOCC3)cc2)c1C`: 4.82% (inactive); for `COc1ccccc1OCc1nc2ccccc2s1`: 94.1% (active).
Regarding `CC1(C)CC(=O)c2c(n(S(=O)(=O)c3ccccc3)c3ccc(NS(=O)(=O)c4ccccc4)cc23)C1`, the inhibition is 6.92% (inactive).
The same measure for `C1=C(CCNc2ncnc3c2cnn3-c2ccccc2)CCCC1`: 62.1% (active); for `Cc1ccc(S(=O)(=O)N2CCN(c3ncnc4ccccc34)CC2)cc1`: -8.22% (inactive).
The same measure for `CCNC(=S)N1CCN(S(=O)(=O)c2ccc(Cl)s2)CC1`: -2.28% (inactive); for `Cc1ccc(Nc2ncnc3c2cnn3C)c(C)c1`: 14.7% (inactive).
For `Cc1cccc(CSc2nc3c(c(=O)n2C)SCC3)c1`, the inhibition was 21.2% (inactive).
Regarding `Cc1cccc2c(=O)n3c(nc12)CCCCC3`, the inhibition is 9.44% (inactive).
The same measure for `Cc1ccc(C(=O)CNc2ccc(F)cc2)cc1`: 6.04% (inactive); for `CCCCCc1ccc(-c2ccc(OCC)cc2)nc1`: -5.2% (inactive); for `O=[N+]([O-])c1ccc2oc(-c3cccc(O)c3)nc2c1`: 65.4% (active).
In the case of `CNC(=S)N1N=C(c2ccccc2)CC1c1ccc(Br)cc1` (configuration not stated), the inhibition is -4.9% (inactive).
Consider `COc1ccc(CN(C)C(=O)Cc2ccsc2)c(OC)c1OC`, for which the inhibition was -22.6% (inactive).
To `O=C(CCN1C(=O)[C@H]2CC=CC[C@H]2C1=O)NCc1nc(-c2ccccc2)no1` belongs -11% (inactive); to `Cc1ccc(/C=N/NC(=O)c2cc3ccccc3cc2O)o1`, 73.7% (active).
On to `CC1(C)CC(=O)C=C(NCc2ccncc2)C1`, for which the inhibition was 11.9% (inactive).
With `O=C(NCc1ccncc1)C1CCN(C(=O)c2cccc(Cl)c2)CC1`, the inhibition was -3.02% (inactive).
The same measure for `CCCCC(O)(CCCC)C(=O)NN(C(=O)CCl)c1ccccc1`: -17.7% (inactive); for `CCc1cc(C(=O)Nc2nnc(C3CC3)s2)sc1C`: -7.34% (inactive); for `CSCCC(NC(=O)c1ccco1)C(=O)NCCc1ccc(F)cc1` (configuration not stated): 5.31% (inactive).
To `Brc1ccc(C2CC(c3ccccc3)=Nc3ccccc3N2)cc1` (configuration not stated) belongs 81.3% (active); to `O=C(Nc1ccncc1)c1ccc([N+](=O)[O-])cc1Cl`, -18.8% (inactive).
The same measure for `COc1ccccc1CCC(=O)OCC(=O)N1CCN(S(=O)(=O)c2ccc(C)cc2C)CC1`: -9.38% (inactive); for `CCn1cc(/C=C(\NC(=O)c2cc(OC)c(OC)c(OC)c2)C(=O)N2CCN(C)CC2)c2ccccc21`: 0.634% (inactive); for `O=C(Nc1ccccc1)c1cc2ccccc2[nH]1`: 86.2% (active).
For the compound `CCOC(=O)c1cc2cc3ccccc3cc2oc1=O`, the inhibition is 13.2% (inactive).
Regarding `COc1ccc(C(=O)Nc2ccc3c(c2)OCO3)cc1OC`, the inhibition was 80.8% (active).
As for `O=C(c1cccs1)N1CCC(c2nc3ccccc3s2)CC1`, the inhibition was 5.91% (inactive).
To `COc1ccc(/C=N/n2c(C)cc(C)cc2=O)cc1` belongs -12.1% (inactive).
As for `CCCC(=O)N(CCN1CCOCC1)c1nc2ccc(OCC)cc2s1`, the inhibition was -4.24% (inactive).
Consider `CCCN(CC(=O)Nc1ccccc1OC)C(=O)CCC(=O)c1ccc(F)cc1`, for which the inhibition was -2.28% (inactive).
Take `Cc1cc(C)cc(NC(=O)N2CCCCCCC2)c1`: the inhibition was -8.39% (inactive).
As to `COc1ccc(NC(=O)C2CCC(CNC(=O)[C@@H]3Cc4ccccc4CN3)CC2)cc1` (some centres not stated), the inhibition is -1.01% (inactive).
The same measure for `COc1cccc(C(=O)Nc2nnc(S(=O)(=O)N(C)c3ccccc3)s2)c1`: 12.8% (inactive).
To `COc1ccc(/C=C2/SC(=O)N(CCCCCC(=O)Nc3ccccc3C(=O)O)C2=S)cc1` belongs 63.7% (active); to `COC(CNC(=O)Cn1ncc2ccsc2c1=O)OC`, -0.866% (inactive); to `Cc1c(C(C)CCCO)oc(=O)c2c1Oc1c(C)c(C(C)C[C@@H](C)O)oc(=O)c1C2` (some centres not stated), 13.7% (inactive).
For `O=C(O)/C=C/C(=O)NNc1ccc([N+](=O)[O-])cc1`, the inhibition is 82.9% (active).
To `COc1ccc(COC(=O)c2n[nH]c3ccccc23)cc1F` belongs -5.01% (inactive); to `NS(=O)(=O)c1ccc(-c2ccc(/C=C3\SC(=O)NC3=O)o2)cc1`, -21.1% (inactive).
To `c1ccc(CCc2nc(-c3ccncc3)no2)cc1` belongs -15.3% (inactive); to `CCOC(=O)c1cccnc1NC(=O)c1ccncc1`, -2.78% (inactive); to `CCOC(=O)[C@H]1[C@H]2COc3cc(OC)ccc3[C@@H]2N2C(=O)CN(Cc3ccc(Cl)cc3)C(=O)[C@@]12C`, -7.07% (inactive).
To `FC(F)(F)c1ccnc(Oc2ccc(C3=NCCS3)cc2)c1` belongs 74.8% (active); to `CCn1c(SCC(=O)NNC(=O)c2ccc(OC)cc2)nnc1C(C)C`, -13.3% (inactive); to `CCCCCCCCCOC1OC(CO)C(O)C(O)C1NC(C)=O` (configuration not stated), -4.5% (inactive).
Take `O=C(c1ccc(CSc2ccccc2)cc1)N1CCCCCC1`: the inhibition is 80.6% (active).
In the case of `O=C(NCCCn1ccnc1)c1cc(-c2ccccc2)on1`, the inhibition was 13.4% (inactive).
To `Cc1nnc(CN(C)Cc2cn[nH]c2-c2ccc(-c3ccccc3)cc2)o1` belongs -1.7% (inactive).
To `CC(C)CNC(=O)c1cc(-c2ccc(Br)cc2)on1` belongs -1.36% (inactive); to `Cc1cc(C(=O)N/N=C/c2ccc(N3CCOCC3)cc2)c(C)o1`, 84.3% (active).
In the case of `Cc1nc(NC(=O)c2cccc(Cl)c2)sc1-c1csc(Nc2cccc(Cl)c2)n1`, the inhibition is 20% (inactive).
As to `Cc1ccc(NC(=O)C(=O)NCC2CCN(C(=O)c3cccc([N+](=O)[O-])c3)CC2)cc1`, the inhibition was 0.692% (inactive).
Take `CC(NC(=O)c1cccc(S(=O)(=O)N2CCc3ccccc3C2)c1)c1ccco1` (configuration not stated): the inhibition was -17.8% (inactive).
The same measure for `O=C(CCNC(=O)c1ccccc1Cl)NCc1ccco1`: -14.5% (inactive); for `CC(NC(=O)COC(=O)c1ccc2c(c1)OCO2)c1ccccc1` (configuration not stated): -2.95% (inactive); for `Cc1ccc(O)c(CNc2nc3ccccc3n2C)c1`: 51.5% (active).
As to `CCc1cccc(NC(=O)COC(=O)C2CCN(c3ccc(C(F)(F)F)cn3)CC2)c1`, the inhibition is 33.7% (inactive).
To `C/C(=N\NC(=O)c1ccoc1C)c1ccccc1O` belongs 56.4% (active); to `Cc1cc(C(=O)Cn2cnc3cc([N+](=O)[O-])ccc3c2=O)c(C)n1CC1CCCO1` (configuration not stated), -13.2% (inactive); to `CC/C(=N\NC(=O)c1ccccc1Cl)c1ccc(Br)s1`, 3.9% (inactive).
To `CC(C)n1c(NCc2c[nH]c3ccccc23)nc2ccccc21` belongs 9.71% (inactive).
The same measure for `Cc1c(Cl)cccc1NC(=O)Nc1ccc(C(=O)N2CCCC2)cc1`: 61.5% (active).
In the case of `COc1ccc(C(=O)NCC2CCCCC2)cc1S(=O)(=O)N1CCCC1`, the inhibition is -0.795% (inactive).
On to `COc1ccccc1C(=O)NNC(=O)c1ccc(NC(=O)c2ccccc2)cc1`, for which the inhibition was 5.14% (inactive).
With `CSc1nnc2ccc(-c3ccc(C)cc3)nn12`, the inhibition is -11.1% (inactive).
On to `Cc1ccc(-c2cn(S(=O)(=O)c3cccc([N+](=O)[O-])c3)nc2N)cc1`, for which the inhibition is -7.28% (inactive).
To `Cc1cccc(NC(=O)/C=C/c2ccc3c(c2)OCO3)n1` belongs 82.7% (active); to `O=C(OCc1ccc(-c2ccccc2)cc1)c1cccc(O)c1`, 2.41% (inactive).
Regarding `COc1ccc(-c2sc3ccccc3c2-c2ccc(OCCN3CCOCC3)cc2)cc1`, the inhibition is -11.4% (inactive).
On to `c1csc(-c2nc(-c3ccncc3)no2)c1`, for which the inhibition is 60.3% (active).
To `Cc1noc(C)c1CSc1nc2cc(S(=O)(=O)N3CCOCC3)ccc2o1` belongs 3.51% (inactive).
Turning to `C/C(=C\C(=O)c1cccnc1)Nc1ccc(C)c(C)c1`, the inhibition was 6.26% (inactive).
The same measure for `O=C(Nc1ccc2c(c1)OCCO2)c1ccoc1`: -9.58% (inactive); for `CCc1ccc(-c2cc(C(=O)NCc3ccco3)c3ccccc3n2)s1`: -10.2% (inactive).
For the compound `CN(Cc1ccccc1)C(=O)C1CCCN(c2ncnc3c2nc2n3CCCCC2)C1` (configuration not stated), the inhibition was -17.3% (inactive).
